KB-3-1 tox: kills parental KB-3-1 adenocarcinoma cells. KB-3-1 viability, CellTiter-Glo ATP luminescence, 72 h. Potency, µM (doses to about 46.1 µM), usual class: cytotoxic. 1.4% of 400,000 active. AID 1347075; further: nearly all actives have a fitted effect of over 60% in size
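Viability of parental KB-3-1 cells, measured by CellTiter-Glo luminescence, followed a 72 h incubation at 37 °C with pinned compounds in phenol-red-free DMEM containing 10% FBS.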
MCF10A rereplic: inducers of DNA re-replication in MCF 10A breast cells. MCF 10A DNA re-replication, Hoechst nuclear intensity, 48 h. 2.9% of 350,000 active. AID 624296. Potency, µM (titrated, usually from 46.1 µM), usual class: activators; further: nearly all actives have a fitted effect of over 50% in size
SW480 rerep: induces DNA re-replication in SW480 colon adenocarcinoma cells; SW480 DNA re-replication, Hoechst DNA content imaging, 48 h; Potency, µM (series often up to 46.1 µM), hits mostly activators; 1.8% of 340,000 active; further: nearly all actives have a fitted effect of over 55% in size
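250 cells/well; 23 nL cpd via pin tool; 48 hr, 37 C, 5% CO2; Hoechst 40 min; imager read of total nuclear intensity, ex 405/em 500-530 nm.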
IL-1B inflam inh: inflammasome signaling inhibition, IL-1 beta readout; AID 743279; activity change, % at 57.5 µM; 4.7% of 360,000 active; THP-1 LPS/ATP IL-1B secretion, AlphaLISA, 16 h; active compounds read low; in the data active means activity change below about -50%; inconclusive means mostly about -30% to -49%
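Secreted IL-1B measured by AlphaLISA bead assay after 16 h compound exposure of THP-1 cells; compounds (final up to 57.5 uM) added 1 h before LPS (250 ng/mL) and ATP (1.25 mM) stimulation; lower signal means less secretion.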
KB-V1 MDR tox: KB-V1 MDR subline cytotoxicity. Potency, µM (series often up to 46.1 µM), actives largely listed as cytotoxic. 3.4% of 400,000 active. AID 1347076. KB-V1 MDR cells viability, CellTiter-Glo, 72 h; further: nearly all actives have a fitted effect of over 60% in size
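KB-V1 MDR subline cells in DMEM (phenol-red free, 10% FBS) exposed to compounds in qHTS concentration series for 72 h at 37 degrees C. Viability read by CellTiter-Glo luminescence; concentration-effect curves fitted after normalization and correction.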
Of the large screens only hits and unclear results are named; the others gave an inactive call; ! = not confirmed by another sample. In the library only some 9.9% were active in any assay of this set; here they are far more common. Unless noted, the call rests on the fitted dose curve; in most records, active means well fitted curve in the direction sought with a large enough effect; inconclusive means small, poorly fitted or top-dose-only effect, or another doubt; inactive means no such curve, though single readings can be large; an effect the other way counts as inactive or inconclusive.

CC(=O)c1c(C)[nH]c(C(=O)Nc2ccc(C)c(S(=O)(=O)N(C)C)c2)c1C	none
c1ccc2c3c([nH]c2c1)C(C1CCCCC1)N(Cc1ncc[nH]1)CC3 (stereo unspecified)	IL-1B inflam inh -87.5
CCC(Sc1nc2ccccc2c2nc(CCn3c(C)nc4ccccc43)nn12)C(=O)Nc1ccc(F)cc1 (stereo unspecified)	none (no result: MCF10A rereplic, SW480 rerep, IL-1B inflam inh)
CCOc1ccc(NC(=O)c2ccc(OCC3CCCO3)cc2)cc1S(=O)(=O)N(CC)CC (stereo unspecified)	KB-V1 MDR tox 2.59µM
IC(I)I	none (no result: KB-3-1 tox, IL-1B inflam inh, KB-V1 MDR tox)
N#Cc1ccc(-c2ccc(OCC(=O)Nc3cccnc3)cc2)cc1	IL-1B inflam inh -52.1 (no result: KB-3-1 tox, KB-V1 MDR tox)
CCOC(=O)c1ccc(Oc2cn[nH]c2-c2ccc(O)cc2O)cc1	KB-3-1 tox 23.1µM, MCF10A rereplic inconclusive
Cn1c(=O)[nH]c(=O)c2c1nc(N1CCNCC1)n2Cc1ccccc1Cl	MCF10A rereplic 2.9µM
O=C(O)C#CC(=O)O	none (no result: MCF10A rereplic, SW480 rerep, IL-1B inflam inh)
O=c1c2cc(NC(=S)NC3CCCCC3)ccc2nc2n1CCCCC2	IL-1B inflam inh inconclusive, KB-V1 MDR tox inconclusive
CC1(C)COC(c2ccc(F)c([N+](=O)[O-])c2)=N1	KB-3-1 tox inconclusive, MCF10A rereplic 23µM, SW480 rerep inconclusive, IL-1B inflam inh -102, KB-V1 MDR tox inconclusive
CC(=O)c1ccc(NC(=S)N2CCN(S(=O)(=O)c3ccc(F)cc3)CC2)cc1	none
NCCCC[C@H]1CNC(=O)C(=O)N1CCc1cc(C(F)(F)F)cc(C(F)(F)F)c1	none
COC(=O)c1cc(S(=O)(=O)N(C)C2CCCCC2)c[nH]1	none
C=CC[C@@H](CC(=O)N(CCO)Cc1ccccc1)C(=O)N[C@H](C)COC(=O)[C@@H](CC=C)Cc1ccc(F)cc1	MCF10A rereplic inconclusive
c1csc(-c2nc(NCC3CCCO3)c3ccccc3n2)c1 (stereo unspecified)	IL-1B inflam inh -90.4
COc1ccc(-c2nc(S(=O)(=O)c3ccc(Cl)cc3)c(NCc3ccccc3)o2)cc1	none (no result: MCF10A rereplic, SW480 rerep, IL-1B inflam inh)
Cc1noc(/C=C/c2cccnc2)c1[N+](=O)[O-]	KB-3-1 tox 21µM, MCF10A rereplic inconclusive, SW480 rerep inconclusive, IL-1B inflam inh -94
Cc1ccc(S(=O)(=O)NCCC2=CCCCC2)cc1	MCF10A rereplic inconclusive
CC1CC(C)CN(c2oc(-c3ccco3)nc2C#N)C1 (stereo unspecified)	MCF10A rereplic inconclusive, KB-V1 MDR tox 20.6µM
CC(C)(C)c1ccc(C(=O)NNc2ncnc3c2cnn3-c2ccccc2)cc1	none (no result: MCF10A rereplic, SW480 rerep, IL-1B inflam inh)
COc1ccc(-n2c(C)cc(C(=O)COC(=O)c3ccc(O)cc3O)c2C)cc1	KB-3-1 tox inconclusive, MCF10A rereplic inconclusive, KB-V1 MDR tox inconclusive
COc1ccc(NS(=O)(=O)c2cc([N+](=O)[O-])ccc2N/N=C/c2c(C)[nH]c3ccccc23)cc1	MCF10A rereplic 9.2µM
Oc1ccc(Br)cc1/C=N/n1c(COc2ccccc2)n[nH]c1=S	KB-3-1 tox inconclusive, MCF10A rereplic inconclusive
COc1ccc(C(C)=O)cc1CSc1nnc(-c2ccc(Cl)cc2)n1-c1ccccc1	KB-3-1 tox inconclusive, MCF10A rereplic inconclusive, KB-V1 MDR tox 15µM
Cc1cc(NC(=O)COC(=O)c2ccc(S(=O)(=O)N3CCCC3)cc2)no1	none
O=C(c1cc(-n2cnnc2)ccc1Cl)N1CCN(c2nc(-c3ccccc3)cs2)CC1	KB-3-1 tox 20.6µM, IL-1B inflam inh -89.5
COC(=O)c1nc2nc(-c3cccs3)cc(C(F)(F)F)n2n1	SW480 rerep 0.52µM
CCOC(=O)c1ccc(N=c2sc(C(=O)OC)cc(=O)n2CCCN2CCOCC2)cc1	KB-3-1 tox inconclusive, IL-1B inflam inh -57!
COc1cc(/C=C2/SC(=NCc3ccccc3)N(Cc3ccccc3)C2=O)ccc1O	MCF10A rereplic 5.8µM, KB-V1 MDR tox inconclusive
Cc1ccc(OCC(=O)N(Cc2ccc(N(C)C)cc2)C2CCS(=O)(=O)C2)cc1C (stereo unspecified)	IL-1B inflam inh -71.8
CC(OC(=O)/C=C/c1ccc2ccccc2n1)C(=O)NCc1ccccc1 (stereo unspecified)	SW480 rerep inconclusive, IL-1B inflam inh -75
CCCc1nc(SCc2cc(=O)c3ccc(C)c(C)c3[nH]2)n[nH]1	none (no result: MCF10A rereplic, SW480 rerep, IL-1B inflam inh)
CSc1ncnc2c1ncn2CCCN1CCN(C(=O)C2CC2)CC1	none (no result: MCF10A rereplic, SW480 rerep)
Cc1ccc(S(=O)(=O)N2CCN(C(=O)CCCOc3ccc(Cl)cc3C)CC2)cc1	KB-3-1 tox inconclusive, IL-1B inflam inh -62, KB-V1 MDR tox inconclusive
Cc1cc(NS(=O)(=O)c2ccc(Nc3nc(-c4ccc(C)c(C)c4)cs3)cc2)no1	MCF10A rereplic inconclusive, IL-1B inflam inh -56
COc1ccc(-c2cc(C(=O)N3CCN(c4ccccc4)CC3)c3ccccc3n2)cc1OC	MCF10A rereplic 13µM, KB-V1 MDR tox inconclusive
CCOc1ccccc1NC1=C(Cl)C(=O)N(Cc2ccccc2)C1=O	KB-3-1 tox inconclusive, MCF10A rereplic inconclusive
Cc1ccc(-c2noc(CCCC(=O)NC3CCCCC3)n2)cc1	KB-3-1 tox inconclusive, KB-V1 MDR tox 16.4µM
C=CCn1c(=O)/c(=C/c2ccc(Cl)cc2)s/c1=C(\C#N)c1nnc2n1CCCCC2	MCF10A rereplic inconclusive, IL-1B inflam inh -79 (no result: KB-3-1 tox, KB-V1 MDR tox)
CCN(CC)c1ccc(-c2nn3c(-c4n[nH]c5c4CCC5)nnc3s2)cc1	KB-3-1 tox inconclusive, MCF10A rereplic 1.46µM, SW480 rerep 1.84µM, KB-V1 MDR tox inconclusive
Cc1nn(-c2ccccc2)c(C)c1NC(=O)COC(=O)c1ccccc1	KB-V1 MDR tox inconclusive
COc1ccc(Nc2ccc(OC)cc2)cc1	IL-1B inflam inh -52
CCOC(=O)/C=C/C(=O)OCC(=O)Nc1ccc(Cl)cc1Cl	MCF10A rereplic inconclusive
Cc1cc(C(=O)CSc2nnc(-c3ccccc3)o2)c(C)n1CC1COc2ccccc2O1 (stereo unspecified)	MCF10A rereplic inconclusive
C/C(=N\NC(=O)C(c1ccccc1)c1ccccc1)c1ccc(O)cc1	none
CCCC12CN3CC(C)(CN(C1)C3c1ccc(OCc3ccccc3)cc1)C2=O (stereo unspecified)	none (no result: MCF10A rereplic, SW480 rerep, IL-1B inflam inh)
CC(=O)N1N=C(c2ccc3ccccc3c2)OC1(C)C	KB-3-1 tox inconclusive, MCF10A rereplic inconclusive, KB-V1 MDR tox 18µM
Cc1noc(C)c1C(=O)Nc1nccs1	none
Cc1cc(C(=O)N/N=C/c2cc(Br)cc([N+](=O)[O-])c2O)c2ccccc2n1	KB-V1 MDR tox inconclusive (no result: SW480 rerep)
O=[N+]([O-])c1ccc(-c2nc(-c3ccncc3)no2)cc1	KB-V1 MDR tox 18.4µM (no result: IL-1B inflam inh)
Cc1cc(C)cc(NC(=O)c2cc(S(=O)(=O)NCCC3=CCCCC3)ccc2F)c1	KB-V1 MDR tox inconclusive (no result: MCF10A rereplic, SW480 rerep, IL-1B inflam inh)

Screening data as filed in PubChem.
